TRPV1 potentiator – enhances activation of the human vanilloid receptor TRPV1; TRPV1-expressing cells, Fluo-8 calcium influx, capsaicin EC20 potentiation; potentiation, % at 8.33 µM; actives 0.02% (n = 320,000); AID 540277; in the data active = potentiation above about 80%; inconclusive = between about 30% and that limit; also: 0% is about no effect
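TRPV1-expressing cells were cultured overnight at 35.5C and loaded with Fluo-8 calcium dye for 40 to 90 min at room temperature. After a 10 s baseline, compound was added and calcium influx was read kinetically for 3 min (ex 480/em 520 nm).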
uPA surface inh – cell surface uPA generation inhibition; cell surface uPA generation assay, qHTS; AID 540303; Potency, µM (highest dose often 38.3 µM), without a hit: at the top dose activity change, negative = inhibition, usual class: inhibitors; actives 0.31% (n = 330,000); active = well fitted inhibition curve with a large enough effect; inconclusive = small, poorly fitted or top-dose-only effect; inactive = no such curve, though single readings can be large or run the other way; tested in mouse RAW 264.7 cells; also: potency is read from the fitted curve at half-maximal effect; % is scaled to controls: 0 for no effect and ±100 for the full control effect; nearly all actives have a fitted effect of over 55% in size
Gal4-VP16 FLuc – Gal4-VP16 reporter inhibition counter-screen; Drosophila S2 Gal4-VP16 UAS-luciferase, luminescence, 20 h; Potency, µM (doses to about 53.6 µM), for inactives: top-dose activity, negative = inhibition, actives largely listed as inhibitors; actives 3.5% (n = 310,000);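 also: Gal4-VP16 expression switched on by copper sulfate through the metallothionein promoter; potency is read from the fitted curve at half-maximal effect; % is scaled to controls: 0 for no effect and ±100 for the full control effect; nearly all actives have a fitted effect of over 50% in size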
TRPV1 agonist – human TRPV1 agonism. Q8NER1. TRPV1-expressing cells, Fluo-8 calcium influx, agonist mode. activation, % at 8.33 µM. actives 0.19% (n = 320,000); in the data active = activation above about 80%; inconclusive = between about 30% and that limit; also: 0% is about no effect
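TRPV1-expressing cells were cultured overnight at 35.5C and loaded with Fluo-8 calcium dye for 40 to 90 min at room temperature. After a 10 s baseline, compound was added and calcium influx was read kinetically for 3 min (ex 480/em 520 nm).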
RORgamma inh – inhibitors of mouse ROR gamma transcriptional activity. P51450. Drosophila S2 Gal4-RORgamma UAS-luciferase reporter, 20 h. Potency, µM (doses to about 53.6 µM), for the others: at the top dose activity change, negative = inhibition, actives largely listed as inhibitors. actives 5.4% (n = 310,000). AID 2551; also: potency is read from the fitted curve at half-maximal effect; % is scaled to controls: 0 for no effect and ±100 for the full control effect; nearly all actives have a fitted effect of over 60% in size
Target sequence (P51450 whole entry, looked up, the tested form may be a part): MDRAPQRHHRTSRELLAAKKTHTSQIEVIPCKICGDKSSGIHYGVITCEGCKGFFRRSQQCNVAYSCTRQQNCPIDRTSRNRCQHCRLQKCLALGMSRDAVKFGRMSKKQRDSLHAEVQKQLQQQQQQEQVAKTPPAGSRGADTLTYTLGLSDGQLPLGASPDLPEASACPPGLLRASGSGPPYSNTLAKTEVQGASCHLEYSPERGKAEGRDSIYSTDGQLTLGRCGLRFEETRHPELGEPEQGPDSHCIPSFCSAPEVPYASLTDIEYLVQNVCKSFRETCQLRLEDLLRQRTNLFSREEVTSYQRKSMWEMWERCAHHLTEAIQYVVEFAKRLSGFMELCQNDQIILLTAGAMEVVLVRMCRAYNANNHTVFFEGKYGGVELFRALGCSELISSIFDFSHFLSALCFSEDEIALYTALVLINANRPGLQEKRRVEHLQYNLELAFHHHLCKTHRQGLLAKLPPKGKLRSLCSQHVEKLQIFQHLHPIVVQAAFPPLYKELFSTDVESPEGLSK
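In this cell-based reporter format, copper sulfate (700 uM final) drives Gal4–ROR gamma fusion expression from a metallothionein promoter in Drosophila Schneider cells; compounds preincubated 1 hr, reporter read after 20 hr at ambient temperature.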
Active calls of the source: *; ? = inconclusive; nt = no result shown; [ ] = dose if it differs, or a comment. The list is not random: actives were taken first. Their share in the collection is about 5.8%. Unless noted, calls follow the shape of the dose curve; as a rule, active = well fitted curve in the direction sought with a large enough effect; inconclusive = small, poorly fitted or top-dose-only effect, or another doubt; inactive = no such curve, though single readings can be large; an effect the other way counts as inactive or inconclusive.

SMILES	TRPV1 potentiator	uPA surface inh	Gal4-VP16 FLuc	TRPV1 agonist	RORgamma inh
N#Cc1nc(Cc2ccccc2)oc1NCc1cccnc1	-1	-3%	17%	-4	?
CC(C)C[C@H](NC(=O)c1nc[nH]c1C(=O)N1CCc2ccccc2C1)C(=O)OCc1ccccc1	25	-7%	?	4	?
CCc1nnc(NC(=O)C2Cc3ccccc3CN2S(=O)(=O)c2c(C)c(C)cc(C)c2C)s1 (stereo unspecified)	15	nt	-13%	5	11µM*
COc1ccc(Cc2nc3ccccc3n2CC(=O)N/N=C/c2ccccc2)cc1OC	-5	0%	-8%	-1	2%
CC(c1n[nH]c(=S)n1-c1ccc(Cl)cc1)N(C)C (stereo unspecified)	-4	1%	-10%	-2	13µM*
O=C(N/N=C/c1ccncc1)c1ccccc1[N+](=O)[O-]	-1	-4%	2%	-6	-18%
O=C(N/N=C\c1cc(Br)c(Br)o1)c1cncc(Br)c1	-14	-5%	2µM*	7	1.4µM*
Cc1ccc(OCC(=O)OCC(=O)N2c3ccccc3CC2C)cc1C (stereo unspecified)	23	3%	nt	5	nt
COC(=O)C1(C(=O)OC)C/C=C\C/C=C\c2ccccc2C1C[N+](=O)[O-] (stereo unspecified)	nt	nt	1%	nt	-12%
CC(=Nc1ccc(O)cc1)c1sc2ccccc2c1O	-13	-15%	-11%[0.365 µM]	?	19%
O=C(Nc1cccc(O)c1)c1cc(-c2cccs2)on1	-9	-2%	3.5µM*	?	2µM*
Cc1ccc(/C=N/NC(=O)Cc2ccc(O)cc2)s1	14	-8%	6%	9	4%
O=C(Cc1ccc(Cl)cc1)Oc1cccc2cccnc12	16	-4%	4µM*	0	1.4µM*
N#CC(C#N)=Cc1ccc(OC(=O)c2ccccn2)cc1	0	-5%	-25%	5	13µM*
CN(/C=C/c1c([N+](=O)[O-])c(=O)n(C)c(=O)n1C)c1ccccc1	7	-8%	1%	-2	-11%
CCC1(c2ccccc2)NC(=S)N(c2ccc(C)cc2)N1 (stereo unspecified)	-1	-3%	?	2	5µM*
CCCCC(=O)Nc1ccc(C(=O)N(CC)c2ccccc2C)cc1	-12	-4%	-1%	4	2.2µM*
Cc1ccc(-c2noc(CCC(=O)NCCCN3CCN(c4cccc(Cl)c4)CC3)n2)cc1	12	-10%	14µM*	-4	4µM*
COc1ccc(-c2nc(CS(=O)CC(=O)NCc3ccc(Cl)cc3)c(C)o2)cc1 (stereo unspecified)	?	-11%	7%	10	8.9µM*
Cc1ccc(NC(=O)O/N=C/c2ccc(F)cc2)cc1	-17	-3%	-4%	?	7%
COc1cc(/C=C2\CCCc3c2nc2ccccc2c3C(=O)O)cc(Br)c1O	29	0%	-2%	-6	3%
Cc1nn(C)c(Nc2ccc(Br)cc2)c1Br	-7	3%	11µM*	26	?
Cc1sc(NC(=S)NC(=O)c2ccc(C(C)(C)C)cc2)c(C#N)c1C	5	nt	11µM*	8	0.56µM*
Cc1ccc(NC(=O)Cn2c(=O)oc3cc(S(=O)(=O)N4CCC(C)CC4)ccc32)cc1C	-9	-30%	20µM*	7	3%
O=C(Nc1ccc(Oc2cccnc2)cc1)c1ccccc1F	-17	-3%	-1%	22	?
SMILES	TRPV1 potentiator	uPA surface inh	Gal4-VP16 FLuc	TRPV1 agonist	RORgamma inh
O=C(N/N=C/c1cc([N+](=O)[O-])cc([N+](=O)[O-])c1O)/C(=C\c1cccs1)NC(=O)c1ccccc1	5	5%	?	-3	11µM*
COc1ccc(/C=C2\CCCC3C2=NN(C(=O)CSc2n[nH]c(N)n2)C3c2ccc(OC)cc2)cc1 (stereo unspecified)	16	-28%	-7%	2	29%
CCc1ccc(C(=O)c2cn(CC(=O)Nc3cccc(OC)c3)c3ccc(OC)cc3c2=O)cc1	-12	nt	nt	9	nt
O=C(O)C/C=C(/NC(=O)OCc1ccccc1)C(=O)OCc1ccccc1	4	2%	-3%	15	2%
CSc1nc(C(=O)N2CCCC(Nc3ccc(C)c(C)c3)C2)cs1 (stereo unspecified)	-6	2%	-11%	?	?
CCOc1ccccc1NC(=S)N1CCC(c2nc3ccccc3o2)CC1	-1	-20%	?	4	11µM*
NCCCCCc1nnc(SCc2ccc(Cl)c(Cl)c2)o1	-23	0%	10µM*	3	?
C/C(=N/NC(=O)CNC(=O)c1ccco1)c1ccco1	-4	0%	-2%	-3	-7%
COc1cccc(-n2cc(CN(C)Cc3nc(Cc4cccc(F)c4)no3)cn2)c1	-14	8%	3%	?	0%
Cc1cc(C)c2c(=O)n(CC(=O)Nc3ccc(Cl)cc3)sc2n1	-10	-1%	13µM*	18	?
CC[C@H](C)[C@H](NC(=O)[C@H](CCC(=O)O)NC(=O)[C@H](CC(N)=O)NC(=O)[C@@H](N)[C@@H](C)O)C(=O)N[C@H](C(=O)N[C@@H](CCC(=O)O)C(=O)N[C@@H](CCC(=O)O)C(=O)N[C@@H](CCC(N)=O)C(=O)N[C@@H](Cc1ccc(O)cc1)C(=O)N[C@H](C(=O)N1CCC[C@H]1C(=O)N[C@@H](CCC(N)=O)C(=O)N[C@@H](CO)C(=O)N[C@@H](CC(C)C)C(=O)N[C@@H](C)C(=O)N[C@H](C(=O)N[C@@H](CC(C)C)C(=O)N[C@@H](CCC(=O)O)C(=O)N[C@@H](CO)C(=O)N[C@H](C(=O)N[C@@H](Cc1ccccc1)C(=O)N[C@@H](CCC(N)=O)C(=O)N[C@@H](CCC(=O)O)C(=O)N[C@@H](CC(C)C)C(=O)NCC(=O)N[C@@H](CCCCN)C(=O)N[C@@H](CC(C)C)C(=O)N[C@H](C(=O)NCC(=O)N1CCC[C@H]1C(=O)N[C@@H](CC(N)=O)C(=O)N[C@@H](CO)C(=O)N[C@@H](CCC(N)=O)C(=O)O)[C@@H](C)O)C(C)C)[C@@H](C)O)[C@@H](C)O)C(C)C	nt	nt	-4%	nt	3%
Cc1cc(C)nc(-n2nc(C)cc2NC(=O)c2ccc3c(c2)OCO3)n1	15	nt	0%	-4	-17%
CC(Sc1nnc(CN2CCCC2)n1Cc1ccccc1)C(=O)Nc1ccc(F)c(F)c1F (stereo unspecified)	nt	-2%	nt	nt	nt
COc1ccc(OC)c(C(=O)/C=C/c2cccnc2)c1	6	-14%	2.8µM*	-3	7.9µM*
Cc1ccn2cc(-c3ccc(O)c(O)c3)nc2c1	-3	?	13µM*	3	-39%
Cc1ccc(-c2nc(-c3ccncc3)no2)cc1C	24	0%	?	14	8.9µM*
O=C(O)c1cn(-c2ccc(F)c(F)c2)c2c(F)c(F)c(F)c(F)c2c1=O	7	-14%	0%	2	-25%
Fc1ccc(Nc2nc(-c3ccoc3)nc3ccccc23)cc1	nt	nt	-4%	nt	?
COc1ccc(-n2c(=O)c(C)nc3cnc(Oc4cccc(Cl)c4)nc32)cc1	nt	nt	-9%	nt	16%
Cc1nc2ccccc2c(=O)n1NC(=O)C1CC1C (stereo unspecified)	-7	19%	-12%	0	1%
CCNc1nc(C23CC4CC(CC(C4)C2)C3)cs1	-13	-4%	?	23	10µM*
CN(C)c1ccc(/C=N/NC(=O)c2ccccn2)cc1	-16	?	?	?	-44%
COC(=O)c1ccc(C(NC(=O)OCc2ccccc2)/C(C)=C/[C@@H](C)C(=O)N[C@@H](CO)Cc2ccccc2)cc1 (stereo partly specified)	nt	nt	-3%	nt	12%
CCCn1c(=S)[nH]c2cc(OC)c(OC)cc2c1=O	10	nt	7.9µM*	-3	3.2µM*
Cc1ccc(CS(=O)(=O)c2ncc(Cl)c(C(=O)Nc3ccc(OC(F)F)cc3)n2)cc1	9	-4%	?	-4	-96%
CC(C)(C)Nc1oc(-c2ccccc2)nc1-c1ccccc1F	nt	nt	-1%	nt	-1%
CCc1cc(=O)n2[nH]c(-c3ccccc3)c(-c3ccccc3)c2n1	10	-5%	-21%	1	?
